# Reference: PubChem BioAssay (NCI)
# The panel holds about 79,000 compounds, 15% with a hit somewhere; the sample as a whole holds those more often. Unmarked numbers belong to inactive results. Activity calls are given as the source filed them. Rule as the data show it: active = growth inhibition above about 70%; inactive = the rest.
# Key:
# [1] = NCI Yeast Anticancer Drug Screen. Data for the rad52 strain (AID 147);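 also: 0% = growth of vehicle-treated control cultures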; conditions: S. cerevisiae rad52 mutant growth inhibition, active compounds read high
# How it was run: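 Yeast strain carrying a DNA damage repair alteration was exposed to test compounds. Growth inhibition was measured relative to vehicle-treated controls.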
# [2] = NCI Yeast Anticancer Drug Screen. Data for the wt1 strain (AID 149);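 also: 0% = growth of vehicle-treated wt1 cultures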; conditions: S. cerevisiae wt1 strain (SPY 50644) growth inhibition, active compounds read high
# How it was run: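 Compounds are added to wt1 yeast cultures. Growth is then measured. Inhibition is expressed relative to vehicle-treated controls.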
# [3] = NCI Yeast Anticancer Drug Screen. Data for the rad50EPP+ strain (AID 151);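 also: 0% = growth of vehicle-treated control cultures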; conditions: S. cerevisiae rad50 mutant strain, active compounds read high
# How it was run: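 Yeast strain carrying rad50 alteration (rad50EPP+) exposed to compounds; growth inhibition measured relative to vehicle-treated controls.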
# [4] = NCI Yeast Anticancer Drug Screen. Data for the mgt1 strain (AID 153); conditions: S. cerevisiae mgt1 mutant growth inhibition, active compounds read high
# How it was run: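 Yeast mgt1 strain (DNA repair/cell-cycle alteration panel) exposed to compounds; growth inhibition measured relative to vehicle-treated controls.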
# [5] = NCI Yeast Anticancer Drug Screen. Data for the rad50 strain (AID 155);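 also: 0% = growth of vehicle-only cultures of the same strain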; conditions: S. cerevisiae rad50 strain growth inhibition, active compounds read high
# How it was run: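 Inhibition values express reduced yeast growth in compound-treated cultures relative to vehicle-treated controls.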
# [6] = NCI Yeast Anticancer Drug Screen. Data for the rad14 strain (AID 159);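 also: 0% = growth of vehicle-treated control cultures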; conditions: S. cerevisiae rad14 strain growth inhibition, active compounds read high
# How it was run: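 A mutant yeast strain defective in DNA damage repair is treated with compound; inhibition of its growth is scored against untreated, vehicle-exposed cultures.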
# [7] = NCI Yeast Anticancer Drug Screen. Data for the sgs1 mgt1 strain (AID 161);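 also: 0% = growth of cultures given vehicle only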; conditions: S. cerevisiae sgs1 mgt1 strain, active compounds read high
# How it was run: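 Compounds are added to genetically altered yeast, and growth is compared with cultures given vehicle alone to give percent inhibition.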
# [8] = NCI Yeast Anticancer Drug Screen. Data for the CLN2oe strain (AID 163);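 also: 0% = growth of vehicle-only control cultures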; conditions: S. cerevisiae CLN2oe strain, active compounds read high
# How it was run: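 Yeast cells carrying a defined cell-cycle control alteration were exposed to test compounds. Growth inhibition was scored against vehicle-treated control cultures.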
# [9] = NCI Yeast Anticancer Drug Screen. Data for the cln2 rad14 strain (AID 165);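 also: 0% = growth equal to vehicle treated cultures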; conditions: S. cerevisiae cln2 rad14 strain, active compounds read high
# How it was run: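 Yeast carrying cln2 and rad14 alterations (cell cycle control and DNA damage repair) were exposed to compounds. Growth inhibition was measured against vehicle-treated controls.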
# [10] = NCI Yeast Anticancer Drug Screen. Data for the bub3 strain (AID 167); conditions: S. cerevisiae bub3 mutant strain, active compounds read high
# How it was run: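 Steps: expose the mutant yeast strain to compound; grow alongside vehicle-treated cultures; measure growth; express inhibition against the vehicle cultures.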
# [11] = NCI Yeast Anticancer Drug Screen. Data for the wt2 strain (AID 169);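 also: 0% = growth of vehicle-treated yeast cultures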; conditions: S. cerevisiae wt2 strain growth inhibition, active compounds read high
# How it was run: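 Yeast cells were exposed to test compounds, and growth inhibition was measured relative to vehicle-treated controls.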
# [12] = NCI Yeast Anticancer Drug Screen. Data for the mlh1 strain (AID 171);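 also: 0% = growth of vehicle-treated control cultures of the same strain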; conditions: S. cerevisiae mlh1 strain growth inhibition, active compounds read high
# How it was run: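 Yeast carrying a defined genetic alteration in DNA damage repair or cell cycle control were exposed to test compounds. Growth inhibition was measured relative to vehicle-treated controls.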
# [13] = NCI Yeast Anticancer Drug Screen. Data for the sgs1 strain (AID 173);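 also: 0% = growth of vehicle-only control cultures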; conditions: S. cerevisiae sgs1 mutant, active compounds read high
# How it was run: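 Yeast mutant strains carrying defined defects in DNA damage repair or cell cycle control were exposed to test compounds. Growth inhibition was scored against vehicle-treated controls.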
# [14] = NCI Yeast Anticancer Drug Screen. Data for the mlh1 rad18 strain (AID 175); conditions: S. cerevisiae mlh1 rad18 strain growth inhibition, active compounds read high
# How it was run: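 Growth inhibition of the yeast strain was measured after compound exposure and expressed relative to vehicle-treated controls. The strain carries defined defects in DNA damage repair.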
# [15] = NCI Yeast Anticancer Drug Screen. Data for the rad18 strain (AID 177); conditions: S. cerevisiae rad18 mutant growth inhibition, active compounds read high
# How it was run: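 Yeast carrying a defined DNA damage repair alteration were exposed to compounds. Growth inhibition was expressed relative to vehicle-treated controls.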
# [16] = NCI Yeast Anticancer Drug Screen. Data for the mec2-1 strain (AID 157); conditions: S. cerevisiae mec2-1 strain, active compounds read high
# How it was run: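 mec2-1 yeast strain, carrying an alteration in DNA damage repair or cell cycle control, was exposed to compounds; growth inhibition was measured relative to vehicle-treated controls.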
# [17] = at 5.0 µM (retest, dose inferred, filed as 0.5)
# [18] = at 50.0 µM (retest, dose inferred, filed as 5.0)
structure (smiles),measurement,setting,value
Cc1ccc(S(=O)(=O)NNC(=S)Nc2cccc3ccccc23)cc1,growth inhibition,[1]; at 1.2 µM,4%
same,growth inhibition,[1]; at 3.7 µM,2%
same,growth inhibition,[1]; at 11.0 µM,3%
same,growth inhibition,[1]; at 33.0 µM,7%
same,growth inhibition,[1]; at 100.0 µM,6%
same,growth inhibition,[2]; at 1.2 µM,-3%
same,growth inhibition,[2]; at 3.7 µM,-2%
same,growth inhibition,[2]; at 11.0 µM,-1%
same,growth inhibition,[2]; at 33.0 µM,1%
same,growth inhibition,[2]; at 100.0 µM,2%
same,growth inhibition,[3]; at 1.2 µM,10%
same,growth inhibition,[3]; at 3.7 µM,11%
same,growth inhibition,[3]; at 11.0 µM,20%
same,growth inhibition,[3]; at 33.0 µM,15%
same,growth inhibition,[3]; at 100.0 µM,1%
same,growth inhibition,[4]; at 1.2 µM,-1%
same,growth inhibition,[4]; at 3.7 µM,-4%
same,growth inhibition,[4]; at 11.0 µM,-1%
same,growth inhibition,[4]; at 33.0 µM,-28%
same,growth inhibition,[4]; at 100.0 µM,1%
same,growth inhibition,[5]; at 1.2 µM,0%
same,growth inhibition,[5]; at 3.7 µM,-4%
same,growth inhibition,[5]; [17],-4%
same,growth inhibition,[5]; at 11.0 µM,-10%
same,growth inhibition,[5]; at 33.0 µM,2%
same,growth inhibition,[5]; [18],16%
same,growth inhibition,[5]; at 50.0 µM,9.65%
same,growth inhibition,[5]; at 100.0 µM,2%
same,growth inhibition,[6]; at 1.2 µM,-6%
same,growth inhibition,[6]; at 3.7 µM,-4%
same,growth inhibition,[6]; at 11.0 µM,-8%
same,growth inhibition,[6]; at 33.0 µM,-4%
same,growth inhibition,[6]; at 100.0 µM,-3%
same,growth inhibition,[7]; [17],-23%
same,growth inhibition,[7]; [18],41%
same,growth inhibition,[7]; at 50.0 µM,49.6%
same,growth inhibition,[8]; at 1.2 µM,-12%
same,growth inhibition,[8]; at 3.7 µM,-14%
same,growth inhibition,[8]; at 11.0 µM,-18%
same,growth inhibition,[8]; at 33.0 µM,-12%
same,growth inhibition,[8]; at 100.0 µM,-1%
same,growth inhibition,[9]; [17],-1%
same,growth inhibition,[9]; [18],17%
same,growth inhibition,[9]; at 50.0 µM,13.4%
same,growth inhibition,[10]; at 1.2 µM,-1%
same,growth inhibition,[10]; at 3.7 µM,0%
same,growth inhibition,[10]; [17],-19%
same,growth inhibition,[10]; at 11.0 µM,10%
same,growth inhibition,[10]; at 33.0 µM,14%
same,growth inhibition,[10]; [18],96% (active)
same,growth inhibition,[10]; at 50.0 µM,66.5%
same,growth inhibition,[10]; at 100.0 µM,29%
same,growth inhibition,[11]; at 1.2 µM,-2%
same,growth inhibition,[11]; at 3.7 µM,-1%
same,growth inhibition,[11]; at 11.0 µM,2%
same,growth inhibition,[11]; at 33.0 µM,8%
same,growth inhibition,[11]; at 100.0 µM,7%
same,growth inhibition,[12]; at 1.2 µM,0%
same,growth inhibition,[12]; at 3.7 µM,-6%
same,growth inhibition,[12]; at 11.0 µM,-2%
same,growth inhibition,[12]; at 33.0 µM,0%
same,growth inhibition,[12]; at 100.0 µM,-5%
same,growth inhibition,[13]; at 1.2 µM,2%
same,growth inhibition,[13]; at 3.7 µM,4%
same,growth inhibition,[13]; at 11.0 µM,10%
same,growth inhibition,[13]; at 33.0 µM,18%
same,growth inhibition,[13]; at 100.0 µM,17%
same,growth inhibition,[14]; [17],-8%
same,growth inhibition,[14]; [18],29%
same,growth inhibition,[14]; at 50.0 µM,-1.25%
same,growth inhibition,[15]; at 1.2 µM,-1%
same,growth inhibition,[15]; at 3.7 µM,-1%
same,growth inhibition,[15]; at 11.0 µM,2%
same,growth inhibition,[15]; at 33.0 µM,-4%
same,growth inhibition,[15]; at 100.0 µM,12%
Cn1c(=O)c(-c2ccccc2)c(N=[N+]=[N-])c2ccccc21,growth inhibition,[1]; at 1.2 µM,-11%
same,growth inhibition,[1]; at 3.7 µM,-6%
same,growth inhibition,[1]; at 11.0 µM,3%
same,growth inhibition,[1]; at 33.0 µM,92% (active)
same,growth inhibition,[1]; at 100.0 µM,89% (active)
same,growth inhibition,[2]; at 1.2 µM,-38%
same,growth inhibition,[2]; at 3.7 µM,-26%
same,growth inhibition,[2]; at 11.0 µM,-25%
same,growth inhibition,[2]; at 33.0 µM,91% (active)
same,growth inhibition,[2]; at 100.0 µM,90% (active)
same,growth inhibition,[3]; at 1.2 µM,-15%
same,growth inhibition,[3]; at 3.7 µM,6%
same,growth inhibition,[3]; at 11.0 µM,10%
same,growth inhibition,[3]; at 33.0 µM,4%
same,growth inhibition,[3]; at 100.0 µM,-18%
same,growth inhibition,[4]; at 1.2 µM,1%
same,growth inhibition,[4]; at 3.7 µM,0%
same,growth inhibition,[4]; at 11.0 µM,32%
same,growth inhibition,[4]; at 33.0 µM,94% (active)
same,growth inhibition,[4]; at 100.0 µM,89% (active)
same,growth inhibition,[5]; at 1.2 µM,14%
same,growth inhibition,[5]; at 3.7 µM,7%
same,growth inhibition,[5]; [17],-22%
same,growth inhibition,[5]; at 11.0 µM,20%
same,growth inhibition,[5]; at 33.0 µM,92% (active)
same,growth inhibition,[5]; [18],94% (active)
same,growth inhibition,[5]; at 50.0 µM,82.7% (active)
same,growth inhibition,[5]; at 100.0 µM,92% (active)
same,growth inhibition,[16]; at 1.2 µM,-1%
same,growth inhibition,[16]; at 3.7 µM,-9%
same,growth inhibition,[16]; [17],-10%
same,growth inhibition,[16]; at 11.0 µM,4%
same,growth inhibition,[16]; at 33.0 µM,87% (active)
same,growth inhibition,[16]; [18],92% (active)
same,growth inhibition,[16]; at 50.0 µM,83.8% (active)
same,growth inhibition,[16]; at 100.0 µM,93% (active)
same,growth inhibition,[7]; [17],61%
same,growth inhibition,[7]; [18],93% (active)
same,growth inhibition,[7]; at 50.0 µM,87.4% (active)
same,growth inhibition,[8]; at 1.2 µM,5%
same,growth inhibition,[8]; at 3.7 µM,-17%
same,growth inhibition,[8]; at 11.0 µM,13%
same,growth inhibition,[8]; at 33.0 µM,94% (active)
same,growth inhibition,[8]; at 100.0 µM,90% (active)
same,growth inhibition,[9]; [17],23%
same,growth inhibition,[9]; [18],89% (active)
same,growth inhibition,[9]; at 50.0 µM,86% (active)
same,growth inhibition,[10]; at 1.2 µM,26%
same,growth inhibition,[10]; at 3.7 µM,26%
same,growth inhibition,[10]; [17],-7%
same,growth inhibition,[10]; at 11.0 µM,35%
same,growth inhibition,[10]; at 33.0 µM,94% (active)
same,growth inhibition,[10]; [18],95% (active)
same,growth inhibition,[10]; at 50.0 µM,86.5% (active)
same,growth inhibition,[10]; at 100.0 µM,94% (active)
same,growth inhibition,[11]; at 1.2 µM,-35%
same,growth inhibition,[11]; at 3.7 µM,-29%
same,growth inhibition,[11]; at 11.0 µM,-9%
same,growth inhibition,[11]; at 33.0 µM,87% (active)
same,growth inhibition,[11]; at 100.0 µM,91% (active)
same,growth inhibition,[13]; at 1.2 µM,-11%
same,growth inhibition,[13]; at 3.7 µM,-13%
same,growth inhibition,[13]; at 11.0 µM,13%
same,growth inhibition,[13]; at 33.0 µM,91% (active)
same,growth inhibition,[13]; at 100.0 µM,92% (active)
same,growth inhibition,[14]; [17],-4%
same,growth inhibition,[14]; [18],94% (active)
same,growth inhibition,[14]; at 50.0 µM,83% (active)
same,growth inhibition,[15]; at 1.2 µM,7%
same,growth inhibition,[15]; at 3.7 µM,-5%
same,growth inhibition,[15]; at 11.0 µM,11%
same,growth inhibition,[15]; at 33.0 µM,93% (active)
same,growth inhibition,[15]; at 100.0 µM,85% (active)
